Values joined by “and” are separate entries in the source; they are usually repeats but may differ in a detail not shown here. Identical values can stand only once.
Tested on: HL-1
Assay: protection of cardiomyocytes from stress damage, SAR follow-up, cell-based, panel, H9c2 and HL-1, ATP luminescence, set 2 (AID 651871);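 further: cells exposed to stressor for 2 h before ATP readout; reference of the scale not given here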
Conditions: H9c2/HL-1 cardiomyocytes, 2-deoxyglucose stress, with 2-deoxyglucose, run 8, at 19.8 µM (top of the series)

Q: How did the activity (protection/inhibition) turn out when `COc1ccc2c(c1OC)C(=O)N1c3ccccc3C(=O)N(Cc3cccc(Cl)c3Cl)C21` (stereo unspecified) was run?
A: 51.9% and 34.6%

— PubChem BioAssay AID651871 (Sanford-Burnham Center for Chemical Genomics, 2012)
